The values below come from PubChem BioAssay (NCATS).

The target in test [1] is Glutathione peroxidase 1 (Homo sapiens) (UniProt P07203). Put plainly: Primary qHTS Assay for Inhibitors of Recombinant Selenoprotein Glutathione Peroxidase 1 (GPX1) (AID 1845191). Further: nearly all actives have a fitted effect of over 65% in size. Further: potency means the concentration at half of the fitted maximal effect. On activity, negative = inhibition: on the % scale 0 is the no-effect control and ±100 the full control effect. The method, boiled down: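 NADPH consumption tracked by fluorescence at 340/450 nm between t=0 and t=15 min, room temperature. Final mix: 10 nM GPX1, 100 nM glutathione reductase, 1 mM GSH, 0.5 mM NADPH, 0.5 mM cumene hydroperoxide, 0.01% BSA; 30 min compound–enzyme preincubation.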
Chain of Glutathione peroxidase 1 (Homo sapiens) (P07203 whole entry, looked up): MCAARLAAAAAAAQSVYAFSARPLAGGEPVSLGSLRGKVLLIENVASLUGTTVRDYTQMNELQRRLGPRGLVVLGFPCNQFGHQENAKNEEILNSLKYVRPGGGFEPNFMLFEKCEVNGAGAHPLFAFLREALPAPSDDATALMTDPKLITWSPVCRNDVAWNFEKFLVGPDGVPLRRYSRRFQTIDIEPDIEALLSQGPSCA

The target in test [2] is Phospholipid hydroperoxide glutathione peroxidase GPX4 (Homo sapiens) (UniProt P36969). Put plainly: Primary qHTS Assay for Inhibitors of Recombinant Selenoprotein Glutathione Peroxidase 4 (GPX4) (AID 1845192). Further: nearly all actives have a fitted effect of over 65% in size. Further: potency means the concentration at half of the fitted maximal effect. On activity change, negative = inhibition: on the % scale 0 is the no-effect control and ±100 the full control effect. The method, boiled down:
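NADPH consumption followed by fluorescence at 340/450 nm, t=0 and after 15 min at room temperature. Reaction started with cumene hydroperoxide (0.5 mM final) after 30 min compound–GPX4 preincubation; final 200 nM GPX4, 100 nM GR, 1 mM GSH, 0.5 mM NADPH.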

Test [3] is described as follows: qHTS profiling for inhibitors of Plasmodium falciparum proliferation (AID 504749). Further: nearly all actives have a fitted effect of over 60% in size. Further: potency means the concentration at half of the fitted maximal effect.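 On activity, negative = inhibition: 0% = DMSO vehicle and full inhibition = artemisinin control.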 The settings on record: P. falciparum in erythrocytes, SYBR Green DNA, 72 h. The method, boiled down: (§1)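 In a 72 h erythrocytic culture (37 C, humidified, 5% CO2) at 2.5% hematocrit and 0.3% starting parasitemia, compounds were tested; SYBR Green I in detergent lysis buffer stained parasite DNA overnight.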

Another test relates to 3D7. The description is as above. The settings on record: P. falciparum in erythrocytes, SYBR Green DNA, 72 h; series mostly up to 28.7 µM. In outline:
as §1

A short description of test [4]: qHTS drug screen for cell cycle checkpoint inhibitors in PARPi-resistant BRCA-mutant ovarian cancer cell lines. (AID 1963452; calls by dose curve). The settings on record: PEO1/OlaR viability, CellTiter-Glo luminescence, 96 h, stronger effect = lower value. In outline: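 PEO1, PEO4 and PEO1/OlaR ovarian cancer cells, 600 per well, exposed 96 h at 37C to a dilution series. Viability read by CellTiter-Glo luminescence, normalized to DMSO and empty wells; activity summarized as Z-AUC.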

Test [5] deals with Luciferin 4-monooxygenase (Photinus pyralis) (UniProt P08659). Put plainly: Primary firefly luciferase (FLuc) qHTS assay for identification of artifact compounds. (AID 1845220).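 Further: plate controls were DMSO vehicle for no effect and no enzyme for full effect; nearly all actives have a fitted effect of over 60% in size.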 The settings on record: outcome: dose series up to 54.1 µM. The method, boiled down: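 FLuc 10 nM; luciferin 10 uM; ATP 10 uM; Tris-acetate pH 7.6, Mg-acetate 10 mM; 15 min RT preincubation; 5 min reaction; luminescence.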

Test [6] is described as follows: Primary fluorescence-based thiol-reactive (MSTI) qHTS assay for identification of artifact compounds. (AID 1845221).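 Further: thiol-reactive compounds lower the probe fluorescence signal; nearly all actives have a fitted effect of over 65% in size.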 The method, boiled down:
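In PBS pH 7.4 with 2% DMSO, each compound met 4 uM MSTI for one hour at ambient temperature, shielded from light, before fluorescence detection.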

Test [7] has as its system Nanoluciferase (engineered Oplophorus gracilirostris luciferase). Put plainly: Primary Nanoluciferase (NLuc) qHTS assay for identification of artifact compounds. (AID 1845222).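 Further: NLuc secreted into diluted conditioned medium of S16 cells; 0% = DMSO and -100% = no enzyme.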 The method, boiled down:
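NLuc from S16 cell medium (1:55) plus test compounds, 15 min, room temperature. Luminescence after Nano-Glo (1:100) addition, 5 min.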

Test [8] is described as follows: Primary redox qHTS assay for identification of artifact compounds. (AID 1845223).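 Further: 0% = DMSO and 100% = reference compound.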 The method, boiled down: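 Redox-cycling detection via DTT (250 uM final) oxidation coupled to Amplex Red (25 uM)/HRP (250 mU/mL) in HBSS. 15 min preincubation plus 30 min after DTT, room temperature. Ex/Em 525/598 nm; 4-parameter Hill fit against DMSO and 10 uM DA3003.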
Where [9] appears, read: at 28.7 µM (top of the series), parasite line A.
Setting [10] is: at 28.7 µM (top of the series), parasite line B.
[11] abbreviates: measured here: PEO1 parental Z-AUC.

Records with an inconclusive call do not appear. The source made the active and inactive calls. Unless noted, the call rests on the fitted dose curve; in most records, active means well fitted curve in the direction sought with a large enough effect; inconclusive means small, poorly fitted or top-dose-only effect, or another doubt; inactive means no such curve, though single readings can be large; an effect the other way counts as inactive or inconclusive.

Chain of Phospholipid hydroperoxide glutathione peroxidase GPX4 (Homo sapiens) (P36969 whole entry, looked up): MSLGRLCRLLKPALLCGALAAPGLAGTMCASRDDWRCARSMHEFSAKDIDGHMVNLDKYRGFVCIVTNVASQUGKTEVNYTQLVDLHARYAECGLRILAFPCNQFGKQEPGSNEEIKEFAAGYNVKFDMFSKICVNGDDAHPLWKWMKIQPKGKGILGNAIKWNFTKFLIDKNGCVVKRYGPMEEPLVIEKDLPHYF

On to `CC(/C=C/C=C(\C)C(=O)O[C@@H]1O[C@H](CO[C@@H]2O[C@H](CO)[C@@H](O)[C@H](O)[C@H]2O)[C@@H](O)[C@H](O)[C@H]1O)=C\C=C\C=C(C)\C=C\C=C(/C)C(=O)O[C@@H]1O[C@H](CO[C@@H]2O[C@H](CO)[C@@H](O)[C@H](O)[C@H]2O)[C@@H](O)[C@H](O)[C@H]1O`, for which the Potency result (in test [1]; in test [2]; with 3D7) was “inactive” throughout. Also, the figures for the activity, negative = inhibition in test [3] (setting [9]) and in [3] (setting [10]) were 7.84% (inactive) and -1.1% (inactive), respectively.

In the case of `Oc1cc(O)cc(O)c1`, the Potency result (in test [1]; in test [2]; with 3D7) was “inactive” each time. The activity, negative = inhibition in [3] (setting [9]) is 0.686% (inactive); in test [3] (setting [10]), -2.93% (inactive).

For `N=C(N)c1ccc(/C=C/c2ccc(C(=N)N)cc2O)cc1`, the Potency result in test [1] and in test [2] was “inactive” in each case. In addition, the Potency in [3] (parasite line A) is 8.91 µM (active); in [3] (parasite line B), 10 µM (active).

For the compound `N#Cc1ccc2c(c1)N(CCCN1CCC(O)CC1)c1ccccc1S2`, the Potency entry (in [1]; in test [2]; with 3D7) was “inactive” in each case. The activity, negative = inhibition in test [3] (setting [9]) is -11.2% (inactive); in [3] (setting [10]) it was -26.8% (inactive).

As to `CC(C)Cc1ccc([C@@H](C)C(=O)NS(C)(=O)=O)cc1`, the Potency entry (in [1]; in [2]; with 3D7) was “inactive” throughout. Moreover, the figures for the Z-AUC in test [4], in test [4] (setting [11]) and in test [4] (measured here: PEO4 Z-AUC) were 1.32 (inactive), 0.781 and 0.752, respectively. For the same compound, the activity, negative = inhibition is 3.44% (inactive) in test [3] (setting [9]) and -5.62% (inactive) in test [3] (setting [10]).

For `CCCCC[C@H](O)/C=C/[C@H]1[C@H](O)CC(=O)[C@@H]1CCCCCCC(=O)O`, the Potency entry in test [1] and in test [2] was “inactive” in each case. The Z-AUC in test [4] was -0.83 (inactive); in [4] (setting [11]) it was -0.667; in test [4] (measured here: PEO4 Z-AUC) it was -0.531.

For `O=C(O)Cc1cc(I)c(Oc2ccc(O)c(I)c2)c(I)c1`, the Potency entry (in test [1]; in [2]; in the test with 3D7) was “inactive” throughout. Further, the compound was classed as inactive in [5] and in [6]. The activity, negative = inhibition was 1.81% (inactive) in [3] (at 12.8 µM (top of the series), parasite line A) and 6.07% (inactive) in [3] (at 12.8 µM (top of the series), parasite line B).

As for `C[C@]12CC[C@@H]3c4ccc(OC(=O)c5ccccc5)cc4CC[C@H]3[C@@H]1CC[C@@H]2O`, the Potency entry in [1] and in [2] was “inactive” in each case. Also, the result in test [5], in [7] and in [8] was inactive. For the same compound, the activity, negative = inhibition in [3] (setting [9]) is -13.9% (inactive); in test [3] (setting [10]) it was 5.42% (inactive). In addition, in the test with 3D7, the Potency is 6.31 µM (active).

For `CC[C@H]1OC(=O)[C@H](C)[C@@H](O[C@H]2C[C@@](C)(OC)[C@@H](O)[C@H](C)O2)[C@H](C)[C@@H](O[C@@H]2O[C@H](C)C[C@H](N(C)C)[C@H]2O)[C@](C)(O)C[C@@H](C)CN(C)[C@H](C)[C@@H](O)[C@]1(C)O`, the Potency result (in test [1]; in test [2]; in the test on 3D7) was “inactive” throughout. In addition, the Z-AUC in [4] is 1.04 (inactive); in test [4] (setting [11]), 0.718; in test [4] (measured here: PEO4 Z-AUC), 1.23.

`O=S(=O)(O)CC(S)CS` (stereo not drawn): the Potency in [1] is 10.1 µM (active); in test [2] it was 7.08 µM (active). The activity, negative = inhibition in [3] (setting [9]) was 14.3% (inactive); in test [3] (setting [10]), -2.53% (inactive). Besides, the Potency result in the test with 3D7 was “inactive”.

For the compound `CC(=O)[O][Al][O]C(C)=O`, the activity, negative = inhibition in test [1] is -5.17% [at 9.52 µM] (inactive); in test [3] (setting [9]), 4.56% (inactive); in test [3] (setting [10]), 3.22% (inactive). The activity change, negative = inhibition in test [2] was -11.7% [at 9.73 µM] (inactive). The Potency result in the test on 3D7 was “inactive”.

Regarding `OCCOCCOCCO`, the Potency entry (in [1]; in test [2]; in the test on 3D7) was “inactive” throughout. Further, the activity, negative = inhibition in test [3] (setting [9]) was 16.8% (inactive); in test [3] (setting [10]), 11.6% (inactive).

For `CC1CC(OC(=O)C(O)c2ccccc2)CC(C)(C)C1` (stereo not drawn), the Potency entry (in test [1]; in test [2]; with 3D7) was “inactive” each time. In addition, the compound was classed as inactive in test [5], in [7] and in [8]. Besides, the results for the activity, negative = inhibition in [3] (setting [9]) and in [3] (setting [10]) were -16% (inactive) and -1.53% (inactive), respectively.

Consider `Cc1c(C)c2c(c(C)c1OC(=O)CCC(=O)O)CC[C@@](C)(CCC[C@H](C)CCC[C@H](C)CCCC(C)C)O2`, for which the Potency entry in test [1] and in test [2] was “inactive” throughout. The activity, negative = inhibition in test [3] (setting [9]) is -10.9% (inactive); in test [3] (setting [10]), 4.87% (inactive).

`CCCC(CCC)C(=O)OC1C[C@H]2CC[C@@H](C1)[N+]2(C)C` (stereo partly drawn): the Potency result in test [1] and in [2] was “inactive” throughout. Moreover, in [3] (parasite line A), the Potency is 5.62 µM (active).

As for `O=C(NNCS(=O)(=O)O)c1ccncc1`, the Potency in test [1] was 5.7 µM (active); in [2] it was 3.98 µM (active). Also, the activity, negative = inhibition was 13.1% (inactive) in test [3] (setting [9]) and 6.08% (inactive) in test [3] (setting [10]). In addition, the Potency result with 3D7 was “inactive”.

Turning to `NC[C@H]1O[C@H](O[C@H]2[C@H](O)[C@@H](O[C@H]3O[C@H](CO)[C@@H](O)[C@H](N)[C@H]3O)[C@H](N)C[C@@H]2N)[C@H](N)C[C@@H]1O`, the Potency result in test [1] and in test [2] was “inactive” throughout. Also, the Z-AUC in [4] is -0.784 (inactive); in test [4] (setting [11]), -0.522; in test [4] (measured here: PEO4 Z-AUC) it was -0.139.

As for `CNC(=O)OCc1cccc(COC(=O)NC)n1`, the Potency entry (in [1]; in test [2]; with 3D7) was “inactive” each time. Also, the results for the activity, negative = inhibition in [3] (setting [9]) and in [3] (setting [10]) were 3.63% (inactive) and 1.01% (inactive), respectively.

For `CN[C@@H]1[C@@H](O)[C@@H](O[C@@H]2[C@@H](O)[C@H](O[C@H]3O[C@H](CN)[C@@H](O)[C@H](O)[C@H]3O)[C@@H](N)C[C@H]2NC(=O)C(O)CN)OC[C@]1(C)O` (stereo partly drawn), the Potency entry in test [1] and in test [2] was “inactive” each time. Further, the Z-AUC was -1.59 (inactive) in test [4], -0.482 in test [4] (setting [11]) and -1.12 in [4] (measured here: PEO4 Z-AUC).

In the case of `CCCCCCCCCCCCCC(=O)OCC(COP(=O)([O-])OCC[N+](C)(C)C)OC(=O)CCCCCCCCCCCCC` (stereo not drawn), the Potency entry (in test [1]; in test [2]; in the test with 3D7) was “inactive” in each case. Besides, the activity, negative = inhibition in test [3] (setting [9]) was 4.09% (inactive); in test [3] (setting [10]) it was -2.15% (inactive).

Regarding `FC(F)(F)C(F)(F)C(F)(F)C(F)(F)C(F)(F)F`, the Potency result (in [1]; in test [2]; with 3D7) was “inactive” each time. Further, the activity, negative = inhibition in [3] (setting [9]) was 11% (inactive); in test [3] (setting [10]), 17.9% (inactive).

For `CCCCCCCCCCCCCCCCCCCCCC(=O)Nc1ccn([C@@H]2O[C@H](CO)[C@@H](O)[C@@H]2O)c(=O)n1`, the Potency entry (in test [1]; in [2]; with 3D7) was “inactive” each time. Moreover, the figures for the activity, negative = inhibition in test [3] (setting [9]) and in test [3] (setting [10]) were 4.02% (inactive) and 6.88% (inactive), respectively.
